Compounds with a hit are over-represented: about 12% of the library has one in this group of screens.
G9a block = inhibitors of human histone lysine methyltransferase G9a; Q96KQ7; G9a H3K9 monomethylation, AlphaScreen, 2 h; Potency, µM (series often up to 102 µM), without a hit: at the highest dose activity, negative = inhibition, hits mostly inhibitors; 350,000 compounds, 8.8% hits; AID 504332; also: % is scaled to controls: 0 for no effect and ±100 for the full control effect; nearly all actives have a fitted effect of over 75% in size
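AlphaScreen detection with an anti-monomethyl H3K9 antibody quantified product after a 2 h room-temperature reaction containing 500 nM biotinylated H3K9 peptide, 20 µM SAM and 20 nM enzyme, which had been preincubated 15 min with compound.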
HP1b binding inh = HP1-beta chromodomain-methylated histone interaction inhibition; P83916; AlphaScreen HP1-beta / biotin-H3K9me3 peptide binding; Potency, µM (series often up to 114 µM), inactives show at the top dose activity change, negative = inhibition, hits mostly inhibitors; 390,000 compounds, 0.56% hits; AID 540317; also: nearly all actives have a fitted effect of over 70% in size
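HP1-beta protein (50 nM final) preincubated 30 min at room temperature with biotinylated H3(1-18)K9me3 peptide (50 nM) in PBS pH 7.4, 0.01% Tween-20, then compound added for 30 min. AlphaScreen streptavidin donor/nickel chelate acceptor beads (10 ug/mL final), 30 min dark, luminescence read.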
PLK1 PBD inh = blocks phosphopeptide binding to human PLK1 polo-box domain. P53350. Plk1 PBD binding of FITC phosphopeptide, fluorescence polarization. Potency, µM, for the others: max response, negative = inhibition, actives largely listed as inhibitors. 360,000 compounds, 2.8% hits. AID 720504; also: series mostly up to about 57 µM; % is scaled to controls: 0 for no effect and ±100 for the full control effect; nearly all actives have a fitted effect of over 65% in size
Sfp inh = blocks B. subtilis Sfp PPTase activity. Q9F4F7. Biochemical Sfp PPTase activity, qHTS. Potency, µM, inactives show largest response in the series, negative = inhibition, hits mostly inhibitors. 310,000 compounds, 3.5% hits. AID 1490;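 also: the enzyme is Sfp with the accession as filed and its product quenches rhodamine fluorescence; 0% = enzyme reaction without inhibitor and -100% = no enzyme wells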
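Reaction rates are the 30-min fluorescence difference (ex 525, em 598 nm) in wells containing 15 nM Sfp, 5 uM rhodamine-CoA and 12.5 uM BHQ-2-YbbR at pH 7.6 with 10 mM MgCl2.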
JMJD2A Tudor inh = JMJD2A Tudor domain (human) inhibition; AID 504339; AlphaScreen JMJD2A-Tudor / H3K4me3 peptide binding; Potency, µM (titrated, usually from 114 µM), without a hit: at the top dose activity change, negative = inhibition, most hits filed as inhibitors; 390,000 compounds, 4.4% hits; O75164; also: % is scaled to controls: 0 for no effect and ±100 for the full control effect; nearly all actives have a fitted effect of over 50% in size
Target sequence (O75164 whole entry, looked up, the tested form may be a part): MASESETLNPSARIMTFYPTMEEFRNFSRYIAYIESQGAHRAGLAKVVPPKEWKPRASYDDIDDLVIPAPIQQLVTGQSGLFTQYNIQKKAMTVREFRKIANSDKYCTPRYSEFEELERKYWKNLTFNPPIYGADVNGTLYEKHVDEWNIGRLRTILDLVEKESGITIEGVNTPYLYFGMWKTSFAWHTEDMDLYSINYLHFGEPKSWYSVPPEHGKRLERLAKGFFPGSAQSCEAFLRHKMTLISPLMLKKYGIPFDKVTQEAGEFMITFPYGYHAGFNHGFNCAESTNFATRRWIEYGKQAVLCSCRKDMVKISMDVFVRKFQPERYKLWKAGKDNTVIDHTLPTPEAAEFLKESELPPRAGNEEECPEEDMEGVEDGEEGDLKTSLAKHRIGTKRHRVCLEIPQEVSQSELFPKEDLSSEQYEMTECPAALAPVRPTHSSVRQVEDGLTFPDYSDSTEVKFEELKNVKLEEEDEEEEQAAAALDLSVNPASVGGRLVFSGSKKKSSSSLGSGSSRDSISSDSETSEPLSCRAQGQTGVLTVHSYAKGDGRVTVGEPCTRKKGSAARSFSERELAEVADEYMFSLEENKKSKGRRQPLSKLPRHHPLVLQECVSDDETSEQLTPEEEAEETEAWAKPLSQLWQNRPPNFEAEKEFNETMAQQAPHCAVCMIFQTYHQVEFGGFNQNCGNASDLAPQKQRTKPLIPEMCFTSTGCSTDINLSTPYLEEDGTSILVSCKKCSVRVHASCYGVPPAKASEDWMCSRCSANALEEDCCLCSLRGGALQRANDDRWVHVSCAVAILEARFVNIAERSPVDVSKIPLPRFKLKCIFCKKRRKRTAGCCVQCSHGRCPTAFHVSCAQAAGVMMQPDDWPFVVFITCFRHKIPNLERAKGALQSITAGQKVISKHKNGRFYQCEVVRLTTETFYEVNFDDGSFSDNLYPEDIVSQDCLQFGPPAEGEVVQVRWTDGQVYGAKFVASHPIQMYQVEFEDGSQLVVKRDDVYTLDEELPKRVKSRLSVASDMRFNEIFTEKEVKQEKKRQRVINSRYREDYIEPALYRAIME
BAZ2B inh = inhibitors of human BAZ2B bromodomain; AID 504333; Potency, µM (top dose mostly 114 µM), inactives show top-dose activity change, negative = inhibition, hits mostly inhibitors; Q9UIF8; 360,000 compounds, 4.4% hits; AlphaScreen BAZ2B-H3K14Ac peptide displacement; also: % is scaled to controls: 0 for no effect and ±100 for the full control effect; nearly all actives have a fitted effect of over 60% in size
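Complex of BAZ2B and biotin-H3K14Ac (50 nM apiece) forms over 30 min at RT, then faces library compounds up to 110 uM for another 30 min; AlphaScreen beads added, 20 min dark incubation, luminescence read.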
* = called active by the depositor; ? = inconclusive; nt = no result shown; [ ] = remark or other dose. Calls follow the shape of the dose curve; as a rule, active = well fitted curve in the direction sought with a large enough effect; inconclusive = small, poorly fitted or top-dose-only effect, or another doubt; inactive = no such curve, though single readings can be large; an effect the other way counts as inactive or inconclusive. Potency is read from the fitted curve at half-maximal effect.

SMILES | G9a block | HP1b binding inh | PLK1 PBD inh | Sfp inh | JMJD2A Tudor inh | BAZ2B inh
O[C@@H]1COC2[C@@H](O)CO[C@@H]21 (some centres undefined) | nt | nt | nt | -6.0% | nt | nt
CC1=C(C(=O)OC2CCCC2)C(c2c(F)cccc2Cl)CC(=O)N1 (centres undefined) | 4.8%[59 µM] | 32.0% | nt | nt | -7.2% | 3.5%
CC1(C)CC(NC(=O)c2cccc(S(=O)(=O)Nc3cccc(Cl)c3)c2)CC(C)(C)N1 | -8.2%[59 µM] | 19.4% | -9.4% | nt | -8.1% | 4.1%
CCOC(=O)N1CCN(C(=S)NC(=O)/C=C/c2ccc(C)cc2)CC1 | 19.0% | 13.6% | -15.6% | 4.3% | -17.2% | -22.8%
Cc1ccccc1OCC(=O)N/N=C/c1ccccn1 | -25.7% | -10.0% | 29.9µM* | -54.2% | -35.4% | -38.9%
CCn1c(SCC(N)=O)nc2sc3c(c2c1=O)CCCC3 | 44.7µM* | 38.2% | -7.9% | 17.5% | -9.0% | -6.0%
O=C(/C=C\c1ccc(O)c(O)c1)O[C@@H](Cc1ccc(O)c(O)c1)C(=O)O | nt | nt | nt | 50.1µM* | nt | nt
Cc1ccc(C)c(NC(=S)NNC(=O)c2ccco2)c1 | 2.2% | -10.3% | 18.9µM* | 15.2% | -32.7% | 11.0%
C#CCSc1nncn1C(=O)/C=C/c1ccccc1 | ? | 16.9% | 23.8µM* | ? | -9.5% | 11.7%[57.1 µM]
O=C1OC(c2cccs2)Sc2ccccc21 (centres undefined) | nt | nt | -0.4% | nt | nt | nt
NC(=S)N=Nc1ccc(O)cc1 | nt | ? | 26.7µM* | nt | -26.4% | nt
COCCN1CCn2c(nc3cc(NC(C)=O)ccc32)C1 | 35.5µM* | 40.1% | ? | 8.6% | -18.5% | -15.4%
CC1=C(C(=O)Nc2ccccc2)C(c2ccccc2)n2nc(-c3ccco3)nc2N1 (centres undefined) | 5.3%[59 µM] | 46.6% | nt | nt | -1.4% | -10.6%
COc1ccc(-n2c(C(C)n3nc(C)c([N+](=O)[O-])c3C)n[nH]c2=S)cc1 (centres undefined) | 6.31µM* | 39.9% | -5.5% | 0.0% | 12.6µM* | -5.2%
CCC(=O)NC(NC(=S)Nc1ccc(S(N)(=O)=O)cc1)C(Cl)(Cl)Cl (centres undefined) | 8.91µM* | 4.8% | -9.0% | -8.5% | -8.6% | -6.6%
COC(=O)c1c(NS(C)(=O)=O)sc2c1CCCC2 | ? | 34.0% | ? | 17.8µM* | -20.1% | -5.9%
Cc1cc(C)cc(NC(=O)C(Cc2ccccc2)N2Cc3ccccc3C2=O)c1 (centres undefined) | -12.1%[59 µM] | -8.5% | nt | nt | -15.8% | 1.4%
COCC(=O)NNS(=O)(=O)c1ccccc1[N+](=O)[O-] | 17.8µM* | 29.3% | -11.8% | 3.1% | -15.1% | -8.1%
COc1cc(C(=O)c2cc3c(cc2C)OCO3)cc(OC)c1OC | nt | nt | -1.9% | nt | nt | nt
CCCCCOc1c(Cl)cc(C(=O)N(Cc2ccc(C)o2)C2CCS(=O)(=O)C2)cc1Cl (centres undefined) | -9.7%[59 µM] | 2.4% | nt | nt | -18.4% | -13.9%
Cc1ccc(C)c(S(=O)(=O)Nc2ccc3oc(C)c(C(=O)O)c3c2)c1 | 39.8µM* | 50.1µM* | ? | -11.9% | 50.1µM* | 50.1µM*
COCCCn1c(C)csc1=Nc1cccnc1 | 17.5%[59 µM] | 33.3% | -3.2% | 5.0% | -14.6% | -24.9%
Cn1c(CNc2ccccc2O)nc2ccccc21 | 3.55µM* | 2.3% | -11.1% | 44.7µM* | ? | ?
CCN(CC)C(=O)C1CCCc2c1[nH]c1ccc(Cl)cc21 (centres undefined) | ? | 35.3% | -12.9% | 3.2% | -31.7% | 1.3%
COc1ccc(C(=O)NNC(=S)NC(=O)c2cccnc2)cc1 | 12.6µM* | 17.8% | -4.9% | -13.0% | -5.8% | 8.8%
SMILES | G9a block | HP1b binding inh | PLK1 PBD inh | Sfp inh | JMJD2A Tudor inh | BAZ2B inh
CN1CCN(C(=O)c2cccc3c(-c4ccc(F)c(F)c4)coc23)CC1 | nt | nt | -2.1% | nt | nt | nt
COc1ccc2c(C)nc(Nc3nc(-c4ccccc4)cc(=O)[nH]3)nc2c1 | ? | 21.6% | 3.2% | 11.0% | ? | 79.4µM*
Cc1cccc(Cn2ncc3c4sc(C)cc4n(C)c3c2=O)c1 | nt | nt | nt | nt | 11.0% | nt
COC(=O)c1sc(NC(=O)c2ccc([N+](=O)[O-])o2)c(C#N)c1C | 12.6µM* | ? | ? | 25.1µM* | ? | ?
C1=CCC(CN2CCN(C3CCCCCC3)CC2)CC1 (centres undefined) | 7.94µM* | ? | 0.7% | ? | 1µM* | 44.7µM*
CC(C)NC(=O)Cn1nnc(-c2ccccc2)c1COc1ccc2ccccc2c1 | nt | nt | -9.1% | nt | nt | nt
O=C(/C=C/c1ccccc1Cl)Nc1ccc2c(c1)C(=O)NC2=O | 25.1µM* | ? | ? | -12.7% | ? | 70.8µM*
O=C(CN1C(=O)C2C3CC(C(Br)C3Br)C2C1=O)OCC(=O)c1cccc([N+](=O)[O-])c1 (centres undefined) | -0.3% | -12.9% | 21.2µM* | 9.7% | -1.4% | nt
CCOC(=O)c1c(NC(=O)/C=C/C(=O)O)sc(C)c1-c1ccc(F)cc1 | -36.3% | 0.3% | -14.4% | 50.1µM* | -18.4% | -13.1%
CCc1cccc(C)c1Nc1c(-c2ccc(N3CCOCC3)cc2)nc2ncccn12 | 10µM* | ? | nt | nt | 39.8µM* | 28.2µM*
CC(C)(C)OC(=O)N[C@@H](Cc1ccccc1)C(=O)N[C@@H](CO)[C@H](O)[C@@H]1C[C@@H]1C(=O)NC1CCCCC1 | nt | 34.2% | -0.9% | nt | -3.5% | nt
COc1ccc(/C=N/Nc2cc(C)nc3ccccc23)cc1 | nt | 11.6% | -4.0% | 28.2µM* | -26.7% | ?
Clc1ccc(N=NN2CCOCC2)cc1 | 50.1µM* | 26.4% | -8.2% | 14.5% | 2.0% | 6.6%
O=C(CC1C(=O)OCCN1Cc1ccccc1)Nc1cccc(Cl)c1 (centres undefined) | ? | 51.0% | nt | nt | 0.7% | -3.5%
O=S(=O)(NCc1nc2cccnc2n1Cc1ccc(F)cc1)c1ccc2c(c1)CCCC2 | 11.2%[59 µM] | 21.2%[57 µM] | nt | nt | 3.5% | 6.6%
Cc1ccc(N2C(=O)CSC23C(=O)N(CC(=O)NCCc2ccccc2)c2ccccc23)cc1C (centres undefined) | -26.6%[59 µM] | 6.4% | nt | nt | -20.4% | 3.4%[57.1 µM]
COc1cc(OC)c2c(c1)OC(=O)CC2c1ccccc1OC (centres undefined) | 5.8% | nt | nt | -2.6% | nt | nt
CCOC(=O)N1CCN(C(=O)C[C@@H]2C[C@@]3(C(=O)OCC)CCC=C3N(Cc3ccco3)C2=O)CC1 | nt | nt | 0.7% | nt | nt | nt
COc1ccc(CNC(=O)Cc2c(C)c3cc4c(C)coc4cc3oc2=O)cc1 | 2.0%[59 µM] | 4.3% | nt | nt | -28.9% | -15.4%
Fc1ccc([C@@H]2CCNC[C@H]2COc2ccc3c(c2)OCO3)cc1 | 23.8µM* | ? | -4.1% | -8.1% | ? | ?
C#CCN(CC=C)C(=O)c1ccc2nc(C3CCCCC3)oc2c1 | 3.5% | 26.4% | -3.8% | 5.6% | -9.6% | 0.4%
CC(C)NC(=S)NNc1nc2ccccc2s1 | 2.24µM* | 50.1µM* | ? | 2.51µM* | 44.7µM* | -33.6%

Screening results: PubChem, National Center for Advancing Translational Sciences (NCATS)
